Experiment [1] can be described thus: compounds binding Alexa647 anti-His antibody – biochemical, small-molecule microarray, 635 nm fluorescence, artefact control for SMM control protein annotation, primary screen (AID 1128).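 Note: score merges feature fluorescence with signal-to-noise for each printed compound spot.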 The following applies: higher = more signal.
Experiment [2] concerns Human papillomavirus type 1a E7 protein (residues 1-88). The experiment is described as follows: HPV1a E7 small-molecule binders, primary screen, biochemical, small-molecule microarray, residues 1-88, 635 nm (AID 1129). Conditions: small-molecule microarray binding, fluorescence 635 nm; higher = more signal.
The target in experiment [3] is Focal adhesion kinase 1 (Homo sapiens) (UniProt Q05397). The experiment can be described thus: PTK2 protein binding on printed compound slides – biochemical, small-molecule microarray, 635/667 nm fluorescence, BSA, DTT, primary screen (AID 1130).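 Note: composite of spot emission at 667 nm and signal to noise over triplicate slides.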 The following applies: 635 nm fluorescence, higher = more signal.
Sequence of Focal adhesion kinase 1 (Homo sapiens) (Q05397 whole entry, looked up): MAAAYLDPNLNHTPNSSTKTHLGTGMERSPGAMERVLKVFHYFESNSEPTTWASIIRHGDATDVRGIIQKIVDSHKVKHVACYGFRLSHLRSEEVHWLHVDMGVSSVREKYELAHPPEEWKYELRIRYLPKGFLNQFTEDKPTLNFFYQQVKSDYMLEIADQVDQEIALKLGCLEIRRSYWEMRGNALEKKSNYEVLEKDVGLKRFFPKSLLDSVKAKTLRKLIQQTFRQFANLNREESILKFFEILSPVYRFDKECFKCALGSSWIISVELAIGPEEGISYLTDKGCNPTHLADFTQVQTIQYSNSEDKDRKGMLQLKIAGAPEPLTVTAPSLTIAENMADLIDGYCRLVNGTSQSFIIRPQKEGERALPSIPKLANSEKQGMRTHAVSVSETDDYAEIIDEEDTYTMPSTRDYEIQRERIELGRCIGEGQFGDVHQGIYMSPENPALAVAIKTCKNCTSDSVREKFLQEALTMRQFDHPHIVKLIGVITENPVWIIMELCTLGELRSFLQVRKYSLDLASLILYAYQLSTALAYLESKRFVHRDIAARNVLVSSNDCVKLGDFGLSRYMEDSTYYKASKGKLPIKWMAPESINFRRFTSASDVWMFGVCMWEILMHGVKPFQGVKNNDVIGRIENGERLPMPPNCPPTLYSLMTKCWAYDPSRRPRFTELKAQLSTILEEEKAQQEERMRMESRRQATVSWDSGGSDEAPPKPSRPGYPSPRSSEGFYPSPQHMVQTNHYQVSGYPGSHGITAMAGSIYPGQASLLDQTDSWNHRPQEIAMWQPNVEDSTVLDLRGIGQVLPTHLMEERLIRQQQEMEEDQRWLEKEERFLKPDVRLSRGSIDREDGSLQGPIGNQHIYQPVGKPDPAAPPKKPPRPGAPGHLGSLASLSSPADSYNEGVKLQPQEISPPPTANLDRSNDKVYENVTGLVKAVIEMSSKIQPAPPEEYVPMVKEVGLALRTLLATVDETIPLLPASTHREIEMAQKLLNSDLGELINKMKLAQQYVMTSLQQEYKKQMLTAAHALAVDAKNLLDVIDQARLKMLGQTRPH
For experiment [4], the system named is Fibrinogen (Alexa647-labelled). The experiment is described as follows: Alexa647-fibrinogen binding to printed small molecules – biochemical, small-molecule microarray, 635/667 nm fluorescence, artefact control for SMM control-protein annotation, profiling panel (AID 1131).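 Note: z-score merges 667 nm fluorescence with per-spot signal-to-noise over triplicate slides.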 Conditions: fibrinogen-A647 binding fluorescence, higher = more signal.
For experiment [5], the target named is Follistatin (Homo sapiens) (UniProt P19883). The experiment is described as follows: FST protein binding to printed compounds – biochemical, small-molecule microarray, 635/667 nm fluorescence, primary screen (AID 1132). The following applies: 635 nm fluorescence, higher = more signal.
Sequence of Follistatin (Homo sapiens) (P19883 whole entry, looked up): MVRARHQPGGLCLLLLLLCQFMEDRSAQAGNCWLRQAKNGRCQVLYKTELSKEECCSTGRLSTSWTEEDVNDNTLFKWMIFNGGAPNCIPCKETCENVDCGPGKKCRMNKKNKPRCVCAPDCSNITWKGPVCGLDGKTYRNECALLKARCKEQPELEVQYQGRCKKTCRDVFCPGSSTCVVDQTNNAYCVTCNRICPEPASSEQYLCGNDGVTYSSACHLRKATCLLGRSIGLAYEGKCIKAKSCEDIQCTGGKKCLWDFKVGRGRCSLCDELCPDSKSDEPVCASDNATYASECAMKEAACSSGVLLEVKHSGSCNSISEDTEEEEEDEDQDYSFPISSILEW
Experiment [6] deals with Fibroblast growth factor 2 (Homo sapiens) (UniProt P09038). The experiment is described as follows: basic fibroblast growth factor binding to printed compounds – biochemical, small-molecule microarray, 635/667 nm fluorescence, primary screen (AID 1133). Conditions: FGF2, fluorescence 635/667, higher = more signal.
Sequence of Fibroblast growth factor 2 (Homo sapiens) (P09038 whole entry, looked up): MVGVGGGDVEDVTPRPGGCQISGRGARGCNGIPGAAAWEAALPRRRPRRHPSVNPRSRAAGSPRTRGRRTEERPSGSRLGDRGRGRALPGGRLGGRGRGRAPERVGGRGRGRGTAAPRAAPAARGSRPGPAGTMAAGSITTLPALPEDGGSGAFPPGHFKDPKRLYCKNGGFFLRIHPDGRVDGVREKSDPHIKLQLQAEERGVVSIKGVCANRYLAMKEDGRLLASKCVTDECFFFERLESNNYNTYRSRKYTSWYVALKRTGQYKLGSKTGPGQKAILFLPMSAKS
Experiment [7] is described as follows: JC-1 mitochondrial potential readout, lung cancer cells – cell-based, A549, JC-1 fluorescence, basal, 24 h, 100 nL, profiling panel (AID 1138).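 Note: A549 lung adenocarcinoma cells under basal conditions with no added stimulus; test concentration not given here.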 Conditions: higher = more signal.
In experiment [8] the test system is Lefty1. The experiment is described as follows: Lefty1 protein binding to printed compounds – biochemical, small-molecule microarray, 635/667 nm fluorescence, primary screen (AID 1139). The following applies: fluorescence 635/667, higher = more signal.
For experiment [9], the system named is wheat germ agglutinin (Triticum aestivum), Alexa647-labelled. The experiment is described as follows: Alexa647-WGA lectin binding to printed small molecules – biochemical, small-molecule microarray, 635/667 nm fluorescence, artefact control for SMM control-protein annotation, profiling panel (AID 1140).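 Note: score merges 667 nm feature emission with signal to noise over triplicate slides.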 Conditions: WGA-A647 binding, 635 nm fluorescence, higher = more signal.

The target in experiment [10] is Luciferin 4-monooxygenase (Photinus pyralis) (UniProt P08659). The experiment is described as follows: inhibition of purified Photinus pyralis luciferase – biochemical, luminescence, purified enzyme, 2006 set, primary screen (AID 1141).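 Note: cell-free assay with purified firefly luciferase at 100 ng per well in PBS; test concentration not given here.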 The following applies: purified firefly luciferase, SteadyGlo luminescence, 30 min; higher = more signal, called active from +8 up or from −8 down.
Sequence of Luciferin 4-monooxygenase (Photinus pyralis) (P08659 whole entry, looked up): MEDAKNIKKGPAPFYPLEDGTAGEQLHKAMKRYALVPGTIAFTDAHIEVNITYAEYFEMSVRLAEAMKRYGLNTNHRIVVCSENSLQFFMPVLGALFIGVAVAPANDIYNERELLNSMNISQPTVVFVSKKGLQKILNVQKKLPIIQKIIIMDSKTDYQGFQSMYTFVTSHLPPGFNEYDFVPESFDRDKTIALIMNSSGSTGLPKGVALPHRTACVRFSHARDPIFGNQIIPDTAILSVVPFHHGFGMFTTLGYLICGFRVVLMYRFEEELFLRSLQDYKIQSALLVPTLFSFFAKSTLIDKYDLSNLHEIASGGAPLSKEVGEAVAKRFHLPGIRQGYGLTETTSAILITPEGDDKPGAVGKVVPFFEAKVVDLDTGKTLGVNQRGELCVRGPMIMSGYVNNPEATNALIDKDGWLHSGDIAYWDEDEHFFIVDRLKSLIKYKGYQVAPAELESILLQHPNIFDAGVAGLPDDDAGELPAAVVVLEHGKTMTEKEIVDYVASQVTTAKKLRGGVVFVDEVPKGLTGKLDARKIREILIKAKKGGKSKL

Calls of active or inactive are those of the source.

For `CCCNC(=O)OC[C@H]1O[C@H](c2ccccc2)C=C[C@@H]1Oc1ccc(OC)cc1`, the composite z-score was 0.98 in experiment [1]; 0.0455 in experiment [2]; -0.0038 in experiment [3]; 0.25 in experiment [4]; -0.143 in experiment [5]; -0.179 in experiment [6]. The composite z-score was 0.212 in [8] and -0.114 in experiment [9]. Besides, the z-score in experiment [7] was -0.388; in [10] it was -0.533 (inactive).
Take `COC(=O)CC=C[C@@H](C)[C@@H](C=NO[C@@H]1O[C@H](COC(C)=O)[C@@H](OC(C)=O)[C@H](OC(C)=O)[C@H]1OC(C)=O)OC`: the composite z-score in [1] was 0.662; in [2] it was 0.036; in experiment [3], 0.107; in [4] it was -0.0528; in [5] it was -0.186; in [6] it was -0.347. The composite z-score in experiment [8] was -0.268; in experiment [9], -0.421. The results for the z-score in [7] and in [10] were -0.361 and 0.86 (inactive), respectively.
Regarding `CCOC(=O)[C@H](CC(C)C)NC(=O)CCC1CC(OC(=O)NCc2ccc3c(c2)OCO3)CC2(CCCC(COC(=O)NCc3cccc(C(F)(F)F)c3)O2)O1` (stereo not given in full), the composite z-score is 0.339 in experiment [1]; 0.218 in [2]; 0.201 in [3]; -0.092 in experiment [4]; 0.337 in [5]; 0.363 in [6]. In addition, the composite z-score in experiment [8] is 0.389; in experiment [9], 0.144. Also, the z-score is -0.326 in experiment [7] and 0.679 (inactive) in experiment [10].
In the case of `CCOC(=O)NN=C1C[C@@H](O)[C@@H](O)[C@@H]2[C@@H]3C(=O)N([C@@H](C)c4ccccc4)C(=O)[C@@H]3CC[C@H]12`, the composite z-score is 0.236 in experiment [1]; 0.416 in experiment [2]; -0.35 in experiment [3]; 0.65 in [4]; 0.285 in experiment [5]; 0.166 in experiment [6]. Also, the composite z-score amounted to 0.246 in [8] and 0.152 in [9]. Further, the z-score in [7] was -0.877; in [10], 0.846 (inactive).
Regarding `COC(=O)[C@@H]1CC[C@H](C)[C@@H](c2ccc(C)cc2)N1C(=O)c1ccc(C=NO[C@H](C)c2cn([C@H](CO)Cc3ccccc3)nn2)cc1`, the composite z-score was 0.762 in experiment [1]; 1.04 in experiment [2]; 0.926 in experiment [3]; -0.466 in experiment [4]; 0.738 in experiment [5]; 0.377 in experiment [6]. The results for the composite z-score in experiment [8] and in [9] were 0.957 and 0.295, respectively. Further, the z-score in experiment [7] was -0.406; in [10], 0.184 (inactive).
`C[C@H]1COC(=O)[C@@H]2CCCN2C(=O)[C@@H](C)COC(=O)[C@H](Cc2ccccc2)NC1=O`: the composite z-score in experiment [1] turned out to be 0.305; in [2] it was 0.767; in experiment [3] it was 0.0349; in [4], 0.208; in experiment [5] it was 0.42; in experiment [6], 0.458. Also, the composite z-score in experiment [8] was determined as 0.96; in experiment [9], 0.111. The z-score in experiment [7] was -0.731; in experiment [10], 1.48 (inactive).
Take `COC(=O)[C@@H]1CC[C@H](C)[C@@H](c2ccc(C)cc2)N1C(=O)c1ccc(C=NO[C@@H]2O[C@H](COC(C)=O)[C@@H](OC(C)=O)[C@H](OC(C)=O)[C@H]2OC(C)=O)cc1`: the composite z-score is 2.08 in [1]; 0.68 in [2]; -0.169 in [3]; 0.926 in [4]; 0.551 in experiment [5]; 0.336 in experiment [6]. The composite z-score was found to be 1.06 in experiment [8] and 0.347 in [9]. In addition, the z-score was 0.0992 in [7] and 0.945 (inactive) in [10].
Turning to `CCc1cc2c(nc1CC)CCN(CCC(C)=NO[C@@H](C)c1cn([C@H](CO)Cc3ccccc3)nn1)C2`, the composite z-score is 1.62 in [1]; -0.452 in experiment [2]; -0.0908 in experiment [3]; 0.996 in experiment [4]; 0.595 in experiment [5]; 0.0391 in experiment [6]. Also, the composite z-score in experiment [8] was determined as 0.529; in experiment [9], 0.307. Further, the z-score in experiment [7] was 2.07; in [10], -0.896 (inactive).
With `COC(=O)[C@H](C)NC(=O)CCC1CC(OC(=O)NCc2ccc3c(c2)OCO3)CC2(CCCC(COC(=O)NCC3CCCCC3)O2)O1` (stereo not given in full), the composite z-score was found to be 0.807 in experiment [1]; 1.16 in experiment [2]; 0.408 in experiment [3]; 0.52 in experiment [4]; 0.533 in experiment [5]; 0.77 in experiment [6]. In addition, the composite z-score in experiment [8] was 0.97; in experiment [9], 0.723. Also, the z-score is -0.00341 in [7] and 1.16 (inactive) in experiment [10].
Regarding `CON=C[C@@H](NS(=O)(=O)c1ccc(C)cc1)[C@H](C)C=CCC(=O)OC`, the composite z-score is 0.4 in [1]; -1.15 in experiment [2]; 0.438 in [3]; -0.717 in experiment [4]; 0.718 in experiment [5]; 0.747 in experiment [6]. In addition, the composite z-score in [8] is 0.585; in experiment [9], -0.35. Moreover, the figures for the z-score in experiment [7] and in experiment [10] were 0.764 and -0.42 (inactive), respectively.
Turning to `CCOC(=O)[C@H](CC(C)C)NC(=O)CCC1CC(OC(=O)NCCc2ccc(F)cc2)CC2(CCCC(COC(=O)NCCOc3ccccc3)O2)O1` (stereo not given in full), the composite z-score in experiment [1] was 0.744; in experiment [2], 0.698; in experiment [3] it was 0.231; in [4], 0.985; in experiment [5], 0.826; in experiment [6] it was 0.692. The composite z-score in [8] is 1.35; in [9], 0.394. For the same molecule, the z-score in [7] is 0.0542; in experiment [10] it was 0.96 (inactive).
Consider `COC(=O)CC=C[C@@H](C)[C@@H](C=NOC[C@@H](O)[C@H]1O[C@@H]2OC(C)(C)O[C@@H]2[C@H]1O)NS(=O)(=O)c1ccc(C)cc1`, for which the composite z-score in experiment [1] was 1.93; in experiment [2] it was 0.607; in experiment [3], -0.196; in experiment [4] it was -0.174; in [5], 0.597; in experiment [6], 0.276. The composite z-score is 0.223 in experiment [8] and 0.0146 in experiment [9]. Moreover, the z-score in experiment [7] was -0.656; in experiment [10] it was 0.543 (inactive).
As for `CO[C@H]1COC(=O)[C@@H](C)COC(=O)[C@@H](OCc2ccccc2)C=C[C@@H]1C`, the composite z-score in experiment [1] is -0.328; in experiment [2] it was -0.869; in [3], 0.106; in [4], -0.648; in [5], -0.17; in [6], 0.193. Also, the composite z-score in [8] was 0.0823; in experiment [9], -1.08. In addition, the z-score in [7] is 0.651; in [10], -0.415 (inactive).
In the case of `CCOC(=O)NN=C1C[C@@H](O)[C@@H](O)[C@@H]2[C@@H]3C(=O)N(Cc4ccccc4)C(=O)[C@@H]3CC[C@H]12`, the composite z-score in experiment [1] was 0.347; in [2], -0.143; in [3], 0.0254; in experiment [4] it was 0.706; in experiment [5], 0.0086; in experiment [6], -0.227. For the same molecule, the composite z-score in [8] stood at 0.3; in experiment [9] it was 0.0439. The z-score was -0.39 in experiment [7] and 0.746 (inactive) in experiment [10].
As to `CCOC(=O)[C@H](Cc1ccccc1)NC(=O)CCC1CC(OC(=O)NCCc2ccc(F)cc2)CC2(CCCC(COC(=O)NCc3ccccc3)O2)O1` (stereo not given in full), the composite z-score in experiment [1] is 0.704; in experiment [2] it was 1.04; in experiment [3], 0.254; in experiment [4], 0.282; in experiment [5], 0.63; in experiment [6], 0.473. Further, the composite z-score in experiment [8] was 0.833; in experiment [9] it was 0.115. Further, the z-score was 0.216 in experiment [7] and 0.877 (inactive) in experiment [10].
On to `CC(=O)OC[C@H]1O[C@H](CC=NO[C@H](C)c2cn([C@H](CO)Cc3ccccc3)nn2)C=C[C@@H]1OC(C)=O`, for which the composite z-score in [1] was 0.499; in experiment [2], 0.777; in experiment [3], -0.0453; in experiment [4], 0.0573; in experiment [5] it was 0.69; in experiment [6] it was 0.494. The composite z-score in experiment [8] came to 0.732; in experiment [9], 0.439. In addition, the z-score in experiment [7] is -0.866; in experiment [10], 0.809 (inactive).

The values above are taken from PubChem BioAssay.
